Compound activity from PubChem.
ClpP mod: qHTS Assay for Activators of ClpP; Potency, µM (top dose mostly 57.5 µM); purified B. subtilis ClpP, FRET peptide cleavage, 20 min; 1.9% of 340,000 active; AID 651965, 2013; ATP-dependent Clp protease proteolytic subunit (Bacillus subtilis (strain 168)), P80244; active = well fitted falling curve with a large enough effect; inconclusive = small, poorly fitted or top-dose-only effect; inactive = no such curve, though single readings can be large or run the other way; also: the source files actives as falling curves though it sought activators and does not explain the sign; nearly all actives have a fitted effect of over 65% in size
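Buffer: 100 mM Tris/HCl pH8, 100 mM KCl, 0.05% low protease BSA, 2.5% glycerol, 0.01% Tween-20. ClpP 10 microg/mL final; 20 min RT; delta FRET normalized to ADEP and DMSO controls.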
TDP1 cell noCPT: qHTS for Inhibitors of human tyrosyl-DNA phosphodiesterase 1 (TDP1): qHTS in cells in absence of CPT; DT40 Tdp1-/- hTDP1 cells, no CPT, ATP luminescence, 48 h; Potency, µM (highest dose often 46.2 µM), hits mostly inhibitors; 15% of 420,000 active; also: nearly all actives have a fitted effect of over 55% in size
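A cellular qHTS used chicken DT40 cells lacking endogenous Tdp1 but carrying stably transfected human TDP1. Compounds were applied without camptothecin, and cell growth kinetics were judged by ATP-dependent luminescence after ≥48 hr.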
TDP1 cell CPT: growth inhibition of DT40 Tdp1-/-;hTDP1 cells with camptothecin (screen for TDP1 inhibitors); chicken DT40 Tdp1-/-;hTDP1 cells + 20 nM CPT, ATP luminescence, 48 h; Potency, µM (highest dose often 46.2 µM), most hits filed as inhibitors; 12% of 420,000 active; also: nearly all actives have a fitted effect of over 55% in size
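Chicken DT40 Tdp1-/- cells stably complemented with human TDP1 were seeded at 400 cells/well in medium containing 20 nM camptothecin, exposed to pin-transferred compounds, and grown at 37 °C for at least 48 hr. Viability was read as ATP luminescence.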
TDP1 block: blocks human tyrosyl-DNA phosphodiesterase 1; recombinant TDP1, AlphaScreen DNA substrate cleavage; Potency, µM (top dose mostly 130 µM), most hits filed as inhibitors; 0.28% of 350,000 active; AID 485290; also: nearly all actives have a fitted effect of over 40% in size
Target sequence (Q9NUW8 whole entry, looked up): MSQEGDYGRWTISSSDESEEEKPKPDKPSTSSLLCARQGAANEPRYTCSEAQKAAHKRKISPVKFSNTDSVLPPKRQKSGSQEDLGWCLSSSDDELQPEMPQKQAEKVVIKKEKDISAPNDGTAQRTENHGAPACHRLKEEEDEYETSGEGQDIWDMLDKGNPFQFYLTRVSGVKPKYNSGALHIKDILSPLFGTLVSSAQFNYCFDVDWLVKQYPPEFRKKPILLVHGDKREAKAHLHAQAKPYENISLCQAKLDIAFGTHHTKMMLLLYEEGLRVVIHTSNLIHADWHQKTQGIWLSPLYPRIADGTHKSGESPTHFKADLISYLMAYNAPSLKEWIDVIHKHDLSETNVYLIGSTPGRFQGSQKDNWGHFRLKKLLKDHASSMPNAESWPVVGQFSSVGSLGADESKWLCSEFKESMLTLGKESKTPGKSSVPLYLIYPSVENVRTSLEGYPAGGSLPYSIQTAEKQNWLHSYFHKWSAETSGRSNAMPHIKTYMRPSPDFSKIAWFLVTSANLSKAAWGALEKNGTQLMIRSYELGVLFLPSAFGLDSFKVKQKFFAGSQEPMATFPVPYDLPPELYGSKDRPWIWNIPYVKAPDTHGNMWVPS
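Signal: AlphaScreen proximity between streptavidin donor and anti-FITC acceptor beads on intact substrate. Reaction: Tdp1 1 nM, substrate 15 nM final, 5 min RT after 15 min compound preincubation.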
Hits are given with their value; [ ] = another dose, or the depositor's remark. An excerpt weighted towards active compounds, which were near 17% of everything screened. Unless noted, calls follow the shape of the dose curve; as a rule, active = well fitted curve in the direction sought with a large enough effect; inconclusive = small, poorly fitted or top-dose-only effect, or another doubt; inactive = no such curve, though single readings can be large; an effect the other way counts as inactive or inconclusive.

Results for COc1ccccc1-n1c(-c2ccc(Cl)cc2)c[nH]c1=S ?
ClpP mod: inactive; TDP1 cell noCPT: 21µM; TDP1 cell CPT: 23µM; TDP1 block: inactive

How did COc1ccc(OC)c2c(/C=C/c3ccc(N(C)C)cc3)ccnc12 do in these assays?
ClpP mod: inactive; TDP1 cell noCPT: 6.3µM; TDP1 cell CPT: 10µM

What do the screens show for `Cc1ccc(S(=O)(=O)Nc2cc3c(cc2C)n(C)c(=O)c(=O)n3C)cc1`?
ClpP mod: inactive; TDP1 cell noCPT: inconclusive; TDP1 cell CPT: inactive; TDP1 block: inactive

What do the screens show for `CCNC(=S)Nc1ccc2c(c1)c(=O)n(C)n2-c1ccc(C(C)(C)C)cc1`?
ClpP mod: inconclusive; TDP1 cell noCPT: inconclusive; TDP1 cell CPT: 26µM

What do the screens show for `COc1ccc(CN2CCN(C(=O)c3cc(-c4cccnc4)nc4ccc(Cl)cc34)CC2)c(OC)c1OC`?
ClpP mod: inactive; TDP1 cell noCPT: 20.6µM; TDP1 cell CPT: inconclusive; TDP1 block: inactive

Results for Cc1ccc(S(=O)(=O)N2CCC(=O)N([C@H](COCc3cccc(Cl)c3)Cc3ccccc3)CC2)cc1 ?
ClpP mod: inactive; TDP1 cell noCPT: 21µM; TDP1 cell CPT: inconclusive

How did Cc1ccc(-n2ncc3c(NCCc4ccc(S(N)(=O)=O)cc4)ncnc32)cc1 do in these assays?
ClpP mod: inactive; TDP1 cell noCPT: inactive; TDP1 cell CPT: inactive; TDP1 block: inactive

How did CCOC(=O)C1CCCN(C(=O)c2cc(COc3ccc(C)nc3)on2)C1 (stereo not drawn) do in these assays?
ClpP mod: inactive; TDP1 cell noCPT: inconclusive; TDP1 cell CPT: inconclusive; TDP1 block: inactive

What do the screens show for `CCC(C)[C@H](N)c1cn([C@@H](Cc2cc3ccccc3[nH]2)C(=O)N2CCNCC2)nn1` (stereo partly drawn)?
ClpP mod: inactive; TDP1 cell noCPT: inactive; TDP1 cell CPT: inactive; TDP1 block: inactive

What do the screens show for `CCOCCCNC(=S)N1CCC(C(=O)c2ccc(C)cc2)CC1`?
ClpP mod: 32µM; TDP1 cell noCPT: inconclusive; TDP1 cell CPT: 18µM

Results for O=C(NCCNC(=O)c1ccco1)c1ccc(F)cc1 ?
TDP1 cell noCPT: inactive; TDP1 cell CPT: inactive; TDP1 block: inactive

How did Fc1ccc2c(c1)Sc1ccc(Cl)cc1CC2N1CCN(CCC2OCCO2)CC1 (stereo not drawn) do in these assays?
TDP1 cell noCPT: 18µM; TDP1 cell CPT: inconclusive

What do the screens show for `Cc1cccc(OCC(=O)Nc2c(C(=O)N3CCN(c4ccccc4F)CC3)oc3ccccc23)c1`?
ClpP mod: inactive; TDP1 cell noCPT: 18µM; TDP1 cell CPT: inconclusive; TDP1 block: inactive

What do the screens show for `CC(C)CNC(=O)CCc1nc(-c2ccccc2)no1`?
ClpP mod: inactive; TDP1 cell noCPT: inconclusive; TDP1 cell CPT: inactive; TDP1 block: inactive

What do the screens show for `O=C(Nc1ccc(OCc2ccccc2)cc1)c1cccs1`?
ClpP mod: inactive; TDP1 cell noCPT: inconclusive; TDP1 cell CPT: inconclusive

How did c1ccc(CCNc2ncnc3c2cnn3-c2ccccc2)cc1 do in these assays?
ClpP mod: inactive; TDP1 cell noCPT: inconclusive; TDP1 cell CPT: inconclusive; TDP1 block: inactive

What do the screens show for `CC1=NN(c2cccc(C(=O)O)c2)C(=O)/C1=C\C=C/c1ccccc1`?
TDP1 cell noCPT: 1.3µM; TDP1 cell CPT: 0.581µM; TDP1 block: inactive

Results for O=C(COC(=O)c1cc(=O)[nH]c2ccccc12)Nc1ccccc1F ?
TDP1 cell noCPT: inactive; TDP1 cell CPT: inactive; TDP1 block: inactive

How did O=C1COc2ccc(C(=O)COC(=O)c3ncc(Cl)c(Cl)c3Cl)cc2N1 do in these assays?
TDP1 cell noCPT: inactive; TDP1 cell CPT: inconclusive; TDP1 block: inactive

Results for Cc1ccc(CS(=O)(=O)c2nc3c(c(N(C)C)n2)CCCC3)cc1 ?
ClpP mod: inactive; TDP1 cell noCPT: inactive; TDP1 cell CPT: inactive; TDP1 block: inactive

What do the screens show for `O=C(C[n+]1cccc2cc(Cl)ccc21)c1ccc(I)cc1`?
ClpP mod: inactive; TDP1 cell noCPT: 11µM; TDP1 cell CPT: 11µM

How did CC(=O)Nc1ccc(Nc2ncnc3c2c(-c2ccccc2)cn3-c2ccccc2)cc1 do in these assays?
ClpP mod: inactive; TDP1 cell noCPT: 18µM; TDP1 cell CPT: 16µM; TDP1 block: inactive

Results for CCCCn1c2ccc(F)cc2c2nnc(NN)nc21 ?
ClpP mod: inactive; TDP1 cell noCPT: inconclusive; TDP1 cell CPT: 18µM; TDP1 block: inactive

What do the screens show for `O=[N+]([O-])c1cc(S(=O)(=O)Nc2ccccc2)ccc1N1CCN(c2ccccc2)CC1`?
ClpP mod: inactive; TDP1 cell noCPT: inconclusive; TDP1 cell CPT: inconclusive; TDP1 block: inactive

How did Cc1cccn2c(=O)c(C(=O)NCCc3ccccc3)cnc12 do in these assays?
ClpP mod: inactive; TDP1 cell noCPT: inconclusive; TDP1 cell CPT: inactive; TDP1 block: inactive

What do the screens show for `COc1ccc(C2CC(=O)c3cnc(N4CCc5ccccc54)nc3C2)c(OC)c1` (stereo not drawn)?
TDP1 block: inactive

Results for Cc1ccc(CN2C(=O)CCC2(C)c2nnnn2Cc2ccccc2)cc1 (stereo not drawn) ?
ClpP mod: inactive; TDP1 cell noCPT: inactive; TDP1 cell CPT: inactive

Results for COc1ccc(CC(O)COS(N)(=O)=O)cc1 (stereo not drawn) ?
ClpP mod: inactive; TDP1 cell noCPT: inactive; TDP1 cell CPT: inactive

What do the screens show for `O=C(c1ccco1)N1CCN(c2c([N+](=O)[O-])nn(-c3cccc(Cl)c3)[n+]2[O-])CC1`?
ClpP mod: inactive; TDP1 cell noCPT: inconclusive; TDP1 cell CPT: 16µM; TDP1 block: inactive

Results for Cc1ccc(Cc2nc3ccccc3nc2SCC(=O)N2CCCCC2)cc1 ?
ClpP mod: inactive; TDP1 cell noCPT: 21µM; TDP1 cell CPT: inconclusive; TDP1 block: inactive

What do the screens show for `Cc1c(C(=O)O)cnc2c([N+](=O)[O-])cnn12`?
TDP1 cell noCPT: 18µM; TDP1 cell CPT: 10µM; TDP1 block: inactive

How did Cc1ccc(C(=O)C=CC=Cc2ccccc2)cc1 do in these assays?
ClpP mod: inactive; TDP1 cell noCPT: inconclusive; TDP1 cell CPT: inconclusive

What do the screens show for `C/C(=N\Nc1nc(N2CCCCCC2)nc(N2CCCCCC2)n1)c1ccccc1`?
ClpP mod: inactive; TDP1 cell noCPT: inconclusive; TDP1 cell CPT: inconclusive; TDP1 block: inactive

What do the screens show for `COc1ccc(S(=O)(=O)c2c(O)c3ccc(C(=O)NCc4ccccc4)cc3[nH]c2=O)cc1`?
ClpP mod: inconclusive; TDP1 cell noCPT: inactive; TDP1 cell CPT: inactive; TDP1 block: inactive

What do the screens show for `O=C(/C=C/c1cccs1)Nc1cccc(NC(=O)/C=C/c2cccs2)n1`?
ClpP mod: inactive; TDP1 cell noCPT: 8.2µM; TDP1 cell CPT: 12µM; TDP1 block: inactive

Results for C[C@H](N)CCCC(C)(C)O ?
TDP1 block: inactive
